In general, inhibition refers to the drop in the measured response relative to a control, in per cent.

The values that follow come from PubChem BioAssay AID1852 (Sanford-Burnham Center for Chemical Genomics, 2009).

The structures appear in SMILES notation. The whole screen tested about 2,500 compounds, of which about 1,100 (44%) were called active. The set was probably picked from earlier hits. The list shows a part of the results. A number with no mark means an inactive call.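 The calls were made as follows: active = inhibition above 50% at 4 µM in the single-point screen; inactive = inhibition of 50% or less.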

The nature of the assay: blockers of TNF-a NF-kB luciferase induction – cell-based, HEK293T NF-kB-Luc, luminescence, selectivity assay for NOD1/NOD2 signaling inhibitor project, primary screen (AID 1852). As to conditions: TNF-a induced, 14 h, at 4 µM, stronger effect = higher value.
Turning to `O=C(CCl)Nc1c(C(=O)Nc2ccc3c(c2)OCCO3)oc2ccccc12`, the inhibition was -69.2%.

With `Cc1cc(C)c(C(=O)/C=C/c2ccc(C(C)C)cc2)c(=O)[nH]1`, the inhibition was 72.7% (active).

`CN(Cc1cccnc1)C(=O)c1cc(COc2ccc3ncccc3c2)on1`: the inhibition is 42.9%.

For the molecule `Oc1ccc2ccccc2c1N=Nc1ccccn1`, the inhibition is 95.8% (active).

Regarding `COc1ccc2sc3c(=O)[nH]c4ccccc4c3c2c1`, the inhibition is 54.1% (active).

As to `COc1cccc(N=Nc2c(N)[nH]n3c(=O)cc(-c4ccccc4)nc23)c1`, the inhibition was 75.4% (active).

As to `Cc1cc(C(=O)N/N=C/c2cc(Br)ccc2OC(=O)c2ccccc2)n[nH]1`, the inhibition was 91.1% (active).

On to `CCCNC(=O)COC(=O)c1ccccc1C(=O)c1ccc(Cl)c([N+](=O)[O-])c1`, for which the inhibition is 65.9% (active).

Consider `Cc1ccc(C(=O)OCn2ncc(Cl)c(Cl)c2=O)cc1`, for which the inhibition is 88.1% (active).

For `N#Cc1ccc(Cl)cc1NC(=O)CSc1nc2nc(-c3cccs3)cc(C(F)(F)F)c2c(=O)[nH]1`, the inhibition is 46.8%.

With `Cc1ccc(-c2cc(C(=O)N/N=C/c3ccc([N+](=O)[O-])o3)c3ccccc3n2)o1`, the inhibition is 6.6%.

Take `COc1ccc(OCc2cc(C(=O)N3CCC(c4ccccc4)CC3)no2)c(Cl)c1`: the inhibition was -96.3%.

In the case of `O=C(CN1C(=O)c2cccnc2Oc2ccc(Cl)cc21)NCCCc1ccccc1`, the inhibition is 12%.

As to `Cc1cc2c(NCc3ccccc3)ncnc2s1`, the inhibition was 42.6%.

For the molecule `Cc1sc2nc(C3CC3)nc(SCC(=O)N3CCc4ccccc4C3)c2c1C`, the inhibition was -10.4%.

For `Cc1nc(C2CCC3C4CCC5=CC(=O)CC[C@]5(C)C4CC[C@]23C)cs1` (stereo not given in full), the inhibition is 34.9%.

Regarding `Cc1c(Cl)cccc1NC(=S)N=Nc1c(O)n(CN2CCOCC2)c2ccccc12`, the inhibition is 70.8% (active).

As for `Cc1nc(N2CCN(C(=O)COc3ccccc3)CC2)c2c(C)c(C)sc2n1`, the inhibition was 23.4%.

Regarding `COc1nc(Nc2nc3ccccc3c(=O)[nH]2)nc2ccc(C)cc12`, the inhibition was 67.4% (active).

With `Cc1ccc2c(C(=O)CCl)c(C)[nH]c2c1`, the inhibition was 83.2% (active).

For `Cc1ccc(/C=C2\SC(=S)N(C(Cc3ccccc3)C(=O)O)C2=O)cc1` (stereo not given), the inhibition was 25.1%.

Take `CC(Nc1ncnc2sccc12)c1ccccc1` (stereo not given): the inhibition was 35.1%.

In the case of `CCCCN(C)S(=O)(=O)c1ccc(C(=O)Nc2nnc(-c3cccs3)o2)cc1`, the inhibition was 55.8% (active).

`CC(=O)Nc1ccc(S(=O)(=O)NCc2nc(-c3ccccc3C)no2)cc1`: the inhibition is -15.1%.

In the case of `CC(NC(=O)OCc1ccccc1)C(=O)Oc1cc2oc(=O)cc(-c3ccccc3)c2cc1Cl` (stereo not given), the inhibition was 55.2% (active).

Regarding `CCC(C(=O)Nc1cccnc1)c1ccccc1` (stereo not given), the inhibition was 3.6%.

On to `O=C(NCc1cccnc1)/C(=C/c1ccc(-c2ccc(Cl)cc2)o1)S(=O)(=O)c1ccccc1`, for which the inhibition was 85.2% (active).

Regarding `CCOc1ccccc1NC(=O)CSc1nc2nc(-c3cccs3)cc(C(F)(F)F)c2c(=O)[nH]1`, the inhibition was 74.5% (active).

On to `COc1ccc(NS(=O)(=O)c2ccc(-c3cnc(C4CC4)o3)cc2)cc1OC`, for which the inhibition was 38.9%.

In the case of `O=C(Nc1ccc([N+](=O)[O-])cc1)Nc1ccc(Cl)cc1F`, the inhibition was 12.9%.

As to `CCN(c1ccccc1)S(=O)(=O)c1ccc(NC(=S)NC(=O)c2cccs2)cc1`, the inhibition was 43.4%.

`O=C(CCl)N1N=C(c2ccco2)CC1c1cccs1` (stereo not given): the inhibition is 56% (active).

For the molecule `Cc1ccc(Nc2nnc(-c3ccncc3)s2)c(Br)c1`, the inhibition is 48%.

On to `CCCn1c(NC(=O)c2ccc(Cl)c(S(=O)(=O)N3CCCC3)c2)nc2ccccc21`, for which the inhibition is 24.9%.

As for `O=S(=O)(Nc1nc2ccccc2[nH]1)c1ccccc1`, the inhibition is 34.8%.

`Cc1sc2ncnc(Sc3nnnn3-c3ccccc3)c2c1C`: the inhibition is 89.8% (active).

For `C#Cc1ccc([C@@H]2C=C(C(=O)N3CCN(Cc4ccccc4)CC3)O[C@H](OCCCCO)C2)cc1`, the inhibition is 61.3% (active).

With `Cc1ccc(Cn2ccsc2=NC(=O)CCl)cc1`, the inhibition is 46.5%.

As for `COc1ccc(C(=O)Nc2sc3c(c2C(=O)NCc2ccco2)CCCC3)cc1OC`, the inhibition is -42.2%.

`Cc1cccc(Sc2c(C=O)c3ccccc3n2C)c1`: the inhibition was 60.5% (active).

In the case of `N=C1SCC(=O)N1c1ncc(Cc2cccc(Cl)c2)s1`, the inhibition is 101% (active).

As for `Oc1[nH]c2ccccc2c1N=Nc1nc(Nc2ccccc2)nc(N2CCOCC2)n1`, the inhibition was 12.6%.

In the case of `Cc1ccc(OCC(=O)c2cc(C)n(-c3ccccc3)c2C)c([N+](=O)[O-])n1`, the inhibition is 72.3% (active).

For the molecule `Cc1cccc(N2CCN(C(=O)C3CCN(c4ncnc5c4nc4n5CCCCC4)CC3)CC2C)c1` (stereo not given), the inhibition is 33.7%.

Take `N#Cc1c(NC(=O)CSc2ncn[nH]2)sc2c1CCCC2`: the inhibition was 53.4% (active).

In the case of `Cc1ccc(NC(=O)c2cc3c(s2)CCCC3)cc1S(=O)(=O)Nc1ccccc1Cl`, the inhibition is 69.1% (active).

Take `O=C(Nc1nnc(-c2ccc3c(c2)CCCC3)o1)c1ccc(Cl)cc1Cl`: the inhibition is 101% (active).

Turning to `Cc1nc(Sc2nnnn2C)c2c3c(sc2n1)CCC3`, the inhibition is 25.5%.

With `CC[C@H]1CN2CCc3cc(OC)c(OC)cc3[C@@H]2C[C@@H]1C[C@H]1NCCc2cc(OC)c(OC)cc21`, the inhibition is 102% (active).

Consider `Cc1cc(C(=O)N/N=C/c2ccc([N+](=O)[O-])s2)c2ccccc2n1`, for which the inhibition was 37.2%.

Turning to `Cc1ccc(-c2csc(N3CCN(CCCn4c(-c5ccncc5)nc5ccccc54)CC3)n2)cc1`, the inhibition was -10.9%.

As for `COc1ccc(CN(C)C(=O)c2cc(-c3ccc(C)cc3C)nc3ccccc23)c(OC)c1OC`, the inhibition is -3.9%.

Take `Cc1c(Cc2ccccc2)c(=O)oc2cc(O)cc(O)c12`: the inhibition was -8.9%.

On to `CCN1CCN(S(=O)(=O)c2c(C)cc(C)cc2C)CC1`, for which the inhibition was 54.2% (active).

On to `Clc1ccc(-c2csc3ncnc(NCCN4CCOCC4)c23)cc1`, for which the inhibition was 60.1% (active).

Consider `O=C(O)C(Cc1ccccc1)N1C(=O)/C(=C/c2cccc3ccccc23)SC1=S` (stereo not given), for which the inhibition is 31.7%.

In the case of `CCOc1ccc2[nH]c3c(NCCc4ccc(OC)c(OC)c4)ncnc3c2c1`, the inhibition is 39.1%.

With `COc1ccccc1N1CCN(C(=O)c2sc3ncnc(N4CCN(c5ccccn5)CC4)c3c2C)CC1`, the inhibition was -30.1%.

Take `COc1ccc(N2CCN(C(=O)c3ccc(CNS(=O)(=O)c4ccc(C)cc4)cc3)CC2)cc1`: the inhibition was 35.1%.

Consider `COc1ccc(CCNC(=O)C(C)n2nc(C)c3c(C)n(-c4ccc(C)cc4)nc3c2=O)c(OC)c1` (stereo not given), for which the inhibition is 56.1% (active).
